The values that follow come from PubChem BioAssay (Tox21).

Unmarked numbers belong to inactive results. Inconclusive results are not listed. Where a call stands in place of a potency, no number is given. Activity calls are given as the source filed them. Unless noted, the call rests on the fitted dose curve; in most records, active means well fitted curve in the direction sought with a large enough effect in the repeat runs; inconclusive means weak or mixed curves; inactive means no such curve, though single readings can be large; an effect the other way counts as inactive or inconclusive.

Chain of Estrogen receptor (Homo sapiens) (P03372 whole entry, looked up): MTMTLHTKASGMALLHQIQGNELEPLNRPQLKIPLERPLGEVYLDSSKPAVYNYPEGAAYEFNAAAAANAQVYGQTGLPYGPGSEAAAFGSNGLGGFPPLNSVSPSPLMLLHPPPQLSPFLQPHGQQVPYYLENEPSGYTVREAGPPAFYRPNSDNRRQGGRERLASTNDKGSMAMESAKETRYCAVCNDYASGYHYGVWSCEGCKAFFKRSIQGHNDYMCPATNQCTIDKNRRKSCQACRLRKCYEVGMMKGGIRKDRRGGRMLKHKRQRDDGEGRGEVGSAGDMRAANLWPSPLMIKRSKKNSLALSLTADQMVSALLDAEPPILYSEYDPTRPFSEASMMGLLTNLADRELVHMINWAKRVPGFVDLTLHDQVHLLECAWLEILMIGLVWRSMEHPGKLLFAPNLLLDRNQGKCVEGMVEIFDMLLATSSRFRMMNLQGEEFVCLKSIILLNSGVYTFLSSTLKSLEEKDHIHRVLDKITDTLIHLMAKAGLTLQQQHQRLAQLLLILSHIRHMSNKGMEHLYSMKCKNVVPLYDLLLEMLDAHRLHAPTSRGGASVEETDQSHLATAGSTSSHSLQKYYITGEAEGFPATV

The first assay concerns the target Estrogen receptor (Homo sapiens) (UniProt P03372). Put plainly: qHTS assay to identify small molecule antagonists of the estrogen receptor alpha (ER-alpha) signaling pathway using the BG1 cell line in the presence of 0.1 nM 17-beta-estradiol (AID 1259244). Further: nearly all actives have a fitted effect of over 50% in size. Conditions: VM7Luc4E2 (BG1) ERE-luciferase, antagonist mode, 0.1 nM E2, 22 h; series mostly up to 92.4 µM. Summed up:
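Seeding of stripped-serum-adapted VM7Luc4E2 cells, 24 h attachment, compound transfer, then 0.1 nM final 17beta-estradiol; after 22 h incubation, ONE-Glo reagent and luminescence reading.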
For orientation: Quantitative high-throughput screening tests each substance at several concentrations.
Consider `O=S(=O)(O)c1cc(O)c(O)c(S(=O)(=O)O)c1`, for which the result was inactive.
As for `CC1=NN(c2cccc(S(=O)(=O)O)c2)C(=O)C1`, the outcome was inactive.
Consider `CC(C)(C)c1ccc(-c2ccc(C(C)(C)C)cc2)cc1`, for which the outcome was inactive.
Turning to `Cc1ccc(-c2ncc(Cl)cc2-c2ccc(S(C)(=O)=O)cc2)cn1`, the outcome was inactive.
Turning to `CCCCS(=O)(=O)N[C@@H](Cc1ccc(OCCCCC2CCNCC2)cc1)C(=O)O`, the outcome was inactive.
For the compound `O=C(c1ccccc1O)c1ccccc1O`, the result was inactive.
`CC(=O)N[C@H]1[C@H]([C@H](O)[C@H](O)CO)OC(C(=O)O)=C[C@@H]1N=C(N)N`: the outcome was inactive.
As to `C=C[Si](OC(C)=O)(OC(C)=O)OC(C)=O`, the result was inactive.
Turning to `CCOc1c(N2CCOCC2)cnn(C)c1=O`, the outcome was inactive.
`O=C(O)CCSCCC(=O)O`: the result was inactive.

Tested on in a further assay: not listed separately
The assay is described as follows: qHTS assay to identify small molecule phospholipidosis (PLD) inducers (AID 1259344; active means well fitted curve in the direction sought with a large enough effect; an effect the other way counts as inactive or inconclusive). Conditions: HepG2 phospholipidosis, LipidTOX Red imaging, 24 h; series mostly up to 38.3 µM. An outline of the steps:
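Read-out is LipidTOX Red fluorescence (ex 595/em 615) imaged in HepG2 cells after 24 h compound exposure at 37 C, with Hoechst nuclear counterstain (ex 352/em 461) allowing per-cell normalisation.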
As to `CC(=O)O[C@@]12CO[C@@H]1C[C@H](O)[C@@]1(C)C(=O)[C@H](O)C3=C(C)[C@@H](OC(=O)[C@H](O)[C@@H](NC(=O)OC(C)(C)C)c4ccccc4)C[C@@](O)([C@@H](OC(=O)c4ccccc4)[C@H]21)C3(C)C`, the result was inactive.
Take `CC1(C)OC[C@@H](COC(=O)CCc2ccc(OC[C@@H](O)CNCCNC(=O)N3CCOCC3)cc2)O1`: the result was inactive.
For the compound `Cc1ccc(C(=O)c2ccc(CC(=O)O)n2C)cc1`, the call was inactive.
`CCCCCC(C)N` (stereo not given): the call was inactive.
On the same count and under the same terms, the value for `CC(=O)N1C[C@H](O)C[C@H]1C(=O)O` was “inactive”; that for `O=C(O)Cc1csc(-c2ccc(Cl)cc2)n1` was “inactive”; that for `Nc1c2c(nc3c1CCC3)CCCC2` was “inactive”.
Consider `C[N+](C)(CCOc1ccccc1)Cc1cccs1`, for which the result was inactive.
As for `Cc1nc2ccc(CN(C)c3ccc(C(=O)N[C@@H](CCC(=O)O)C(=O)O)s3)cc2c(=O)[nH]1`, the outcome was inactive.
In the case of `NS(=O)(=O)Cc1noc2ccccc12`, the compound was classed as inactive.
Regarding `CC[N+](CC)(CC)CCOc1cccc(OCC[N+](CC)(CC)CC)c1OCC[N+](CC)(CC)CC`, the outcome was inactive.
Take `Cc1ccc(-c2ncc(Cl)cc2-c2ccc(S(C)(=O)=O)cc2)cn1`: the result was inactive.
Regarding `CCCCS(=O)(=O)N[C@@H](Cc1ccc(OCCCCC2CCNCC2)cc1)C(=O)O`, the PLD induction is -2.88% [at 1.53 µM].
For the compound `CC(=O)N[C@H]1[C@H]([C@H](O)[C@H](O)CO)OC(C(=O)O)=C[C@@H]1N=C(N)N`, the outcome was inactive.
On to `CC(C)NNC(=O)c1ccncc1`, for which the call was inactive.

Tested on in another assay: not listed separately
The assay is described as follows: qHTS assay to identify small molecule HDAC inhibitors (AID 1259364).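 Further: wild-type HCT-116 cells with endogenous class I/II HDAC activity; top concentration of the series differs between compounds; nearly all actives have a fitted effect of over 45% in size.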 Conditions: HCT-116 HDAC-Glo I/II luminescence, 2 h; series mostly up to 92.4 µM. Summed up: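 After a 2 hr compound incubation (37C, 5% CO2), HCT-116 cells seeded at 1,500/well the day before received HDAC-Glo reagent; signal read as luminescence after 30 min at room temperature.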
On to `CCCCCCCCCC[N+](C)(C)[O-]`, for which the Potency result was “inactive”.
Regarding `CO[C@@]1(NC(=O)CSC[C@@H](N)C(=O)O)C(=O)N2C(C(=O)O)=C(CSc3nnnn3C)CS[C@@H]21`, the Potency entry was “inactive”.
Same read-out and setting: the value for `CC(=O)O[C@@]12CO[C@@H]1C[C@H](O)[C@@]1(C)C(=O)[C@H](O)C3=C(C)[C@@H](OC(=O)[C@H](O)[C@@H](NC(=O)OC(C)(C)C)c4ccccc4)C[C@@](O)([C@@H](OC(=O)c4ccccc4)[C@H]21)C3(C)C` was “inactive”; that for `CC1(C)OC[C@@H](COC(=O)CCc2ccc(OC[C@@H](O)CNCCNC(=O)N3CCOCC3)cc2)O1` was “inactive”; that for `O=S(=O)(O)c1cccc(S(=O)(=O)O)c1` was “inactive”.
With `CCCCCC(C)N` (stereo not given), the Potency entry was “inactive”.
Same read-out and setting: for `CCCCCCCC1CCCC1=O` (stereo not given) the value was “inactive”.
On the same count and under the same terms, for `CC(=O)N1C[C@H](O)C[C@H]1C(=O)O` the value was “inactive”.
For the compound `CCCOC(=O)CC`, the Potency result was “inactive”.
Same read-out and setting: the value for `O=C(O)Cc1csc(-c2ccc(Cl)cc2)n1` was “inactive”; that for `O=[N+]([O-])c1cncn1CCN1CCOCC1` was “inactive”.
`C=C(C)C(=O)OCC(O)CO` (stereo not given): the Potency entry was “inactive”.
`COCCOC[C@H](CC1(C(=O)NC2CCC(C(=O)O)CC2)CCCC1)C(=O)Oc1ccc2c(c1)CCC2` (stereo not given in full): the Potency result was “inactive”.
With `C[N+](C)(CCOc1ccccc1)Cc1cccs1`, the Potency result is “inactive”.
`NC(=O)NC1N=C([O][Al])NC1=O` (stereo not given): the Potency result is “inactive”.
`CCOC(=O)COc1cc(-n2ncc(C(F)(F)F)c(C)c2=O)c(F)cc1Cl`: the Potency entry is “inactive”.
On to `CCOC(=O)C(=O)CCCCCCl`, for which the Potency result was “inactive”.
Take `CC1CCC(CO)CC1` (stereo not given): the Potency result is “inactive”.
`Cc1onc(-c2c(Cl)cccc2Cl)c1C(=O)Cl`: the Potency entry was “inactive”.
Turning to `Cc1nc2ccc(CN(C)c3ccc(C(=O)N[C@@H](CCC(=O)O)C(=O)O)s3)cc2c(=O)[nH]1`, the Potency entry is “inactive”.
As to `COC(=O)Nc1ccc(Cl)c(Cl)c1`, the Potency entry was “inactive”.
For `NS(=O)(=O)Cc1noc2ccccc12`, the Potency entry was “inactive”.
In the case of `O=S(=O)(O)c1cc(O)c(O)c(S(=O)(=O)O)c1`, the Potency result is “inactive”.
For `CC1=NN(c2cccc(S(=O)(=O)O)c2)C(=O)C1`, the Potency entry is “inactive”.
For `Cc1ccc(-c2ncc(Cl)cc2-c2ccc(S(C)(=O)=O)cc2)cn1`, the Potency result is “inactive”.
Turning to `CCCCS(=O)(=O)N[C@@H](Cc1ccc(OCCCCC2CCNCC2)cc1)C(=O)O`, the Potency entry is “inactive”.
With `O=C(c1ccccc1O)c1ccccc1O`, the Potency result is “inactive”.
In the case of `CC(=O)N[C@H]1[C@H]([C@H](O)[C@H](O)CO)OC(C(=O)O)=C[C@@H]1N=C(N)N`, the Potency result is “inactive”.
As to `C=C[Si](OC(C)=O)(OC(C)=O)OC(C)=O`, the Potency entry is “inactive”.
Regarding `CCOc1c(N2CCOCC2)cnn(C)c1=O`, the Potency result is “inactive”.
Turning to `O=C(O)CCSCCC(=O)O`, the Potency entry is “inactive”.

Tested on in another assay: not listed separately
The assay is described as follows: qHTS assay to identify small molecule HDAC inhibitors - cell viability counter screen (AID 1259365). Further: nearly all actives have a fitted effect of over 50% in size. Conditions: HCT-116 viability, CellTiter-Glo ATP luminescence, 2 h; series mostly up to 92.4 µM. An outline of the steps:
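Wild-type HCT-116 cells were seeded at 1,500 per well, incubated overnight at 37 C, then exposed to compounds in DMSO for 2hr. Viability was read by CellTiter-Glo luminescence after 30min at room temperature.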
Take `CCCCCCCCCC[N+](C)(C)[O-]`: the outcome was inactive.
Consider `CO[C@@]1(NC(=O)CSC[C@@H](N)C(=O)O)C(=O)N2C(C(=O)O)=C(CSc3nnnn3C)CS[C@@H]21`, for which the outcome was inactive.
For `CC(=O)O[C@@]12CO[C@@H]1C[C@H](O)[C@@]1(C)C(=O)[C@H](O)C3=C(C)[C@@H](OC(=O)[C@H](O)[C@@H](NC(=O)OC(C)(C)C)c4ccccc4)C[C@@](O)([C@@H](OC(=O)c4ccccc4)[C@H]21)C3(C)C`, the compound was classed as inactive.
Turning to `CC1(C)OC[C@@H](COC(=O)CCc2ccc(OC[C@@H](O)CNCCNC(=O)N3CCOCC3)cc2)O1`, the outcome was inactive.
Regarding `Cc1ccc(C(=O)c2ccc(CC(=O)O)n2C)cc1`, the result was inactive.
Turning to `O=S(=O)(O)c1cccc(S(=O)(=O)O)c1`, the result was inactive.
For the compound `CCCCCC(C)N` (stereo not given), the outcome was inactive.
Consider `CCCCCCCC1CCCC1=O` (stereo not given), for which the result was inactive.
`O=C(O)Cc1csc(-c2ccc(Cl)cc2)n1`: the result was inactive.
For the compound `O=[N+]([O-])c1cncn1CCN1CCOCC1`, the compound was classed as inactive.
As for `C=C(C)C(=O)OCC(O)CO` (stereo not given), the result was inactive.
Same read-out and setting: for `COCCOC[C@H](CC1(C(=O)NC2CCC(C(=O)O)CC2)CCCC1)C(=O)Oc1ccc2c(c1)CCC2` (stereo not given in full) the value was “inactive”.
As for `CCCCOCCOC(=O)COc1cc(Cl)c(Cl)cc1Cl`, the call was inactive.
The same measure, in the same setting: the value for `Cc1ccc(-c2ccccc2C#N)cc1` was “inactive”.
Turning to `C[N+](C)(CCOc1ccccc1)Cc1cccs1`, the outcome was inactive.
For the compound `NC(=O)NC1N=C([O][Al])NC1=O` (stereo not given), the compound was called inactive.
Same read-out and setting: for `CCOC(=O)COc1cc(-n2ncc(C(F)(F)F)c(C)c2=O)c(F)cc1Cl` the value was “inactive”; for `CCOC(=O)C(=O)CCCCCCl`, “inactive”.
Turning to `CC1CCC(CO)CC1` (stereo not given), the compound was classed as inactive.
With `Cc1onc(-c2c(Cl)cccc2Cl)c1C(=O)Cl`, the call was inactive.
With `Cc1nc2ccc(CN(C)c3ccc(C(=O)N[C@@H](CCC(=O)O)C(=O)O)s3)cc2c(=O)[nH]1`, the result was inactive.
With `COC(=O)Nc1ccc(Cl)c(Cl)c1`, the result was inactive.
Still for that read-out and setting: for `NS(=O)(=O)Cc1noc2ccccc12` the value was “inactive”; for `O=S(=O)(O)c1cc(O)c(O)c(S(=O)(=O)O)c1`, “inactive”; for `CC1=NN(c2cccc(S(=O)(=O)O)c2)C(=O)C1`, “inactive”.
`CC(C)(C)c1ccc(-c2ccc(C(C)(C)C)cc2)cc1`: the compound was called inactive.
Turning to `CC[N+](CC)(CC)CCOc1cccc(OCC[N+](CC)(CC)CC)c1OCC[N+](CC)(CC)CC`, the call was inactive.
For `Cc1ccc(-c2ncc(Cl)cc2-c2ccc(S(C)(=O)=O)cc2)cn1`, the result was inactive.
Same read-out and setting: for `CCCCS(=O)(=O)N[C@@H](Cc1ccc(OCCCCC2CCNCC2)cc1)C(=O)O` the value was “inactive”; for `CC(=O)N[C@H]1[C@H]([C@H](O)[C@H](O)CO)OC(C(=O)O)=C[C@@H]1N=C(N)N`, “inactive”; for `C=C[Si](OC(C)=O)(OC(C)=O)OC(C)=O`, “inactive”.
On the same count and under the same terms, the value for `CCOc1c(N2CCOCC2)cnn(C)c1=O` was “inactive”; that for `O=C(O)CCSCCC(=O)O` was “inactive”.
Still for that read-out and setting: for `CC(C)NNC(=O)c1ccncc1` the value was “inactive”.
